Columns and labels:
Assay in all cases: log2 ratio of Biotin-Ahx-Ub-VS probe labelling (fragment/DMSO); higher = less target engagement (more negative = stronger competition), active = hit call of the paper (q ≤ 0.05, log2 ratio ≤ -1)
Conditions in all cases: compound concentration: 200 uM; treatment time: 3 h
ALG13 = molecular target: T1, ALG13 (UniProt Q9NP73)
T1 sequence (whole entry): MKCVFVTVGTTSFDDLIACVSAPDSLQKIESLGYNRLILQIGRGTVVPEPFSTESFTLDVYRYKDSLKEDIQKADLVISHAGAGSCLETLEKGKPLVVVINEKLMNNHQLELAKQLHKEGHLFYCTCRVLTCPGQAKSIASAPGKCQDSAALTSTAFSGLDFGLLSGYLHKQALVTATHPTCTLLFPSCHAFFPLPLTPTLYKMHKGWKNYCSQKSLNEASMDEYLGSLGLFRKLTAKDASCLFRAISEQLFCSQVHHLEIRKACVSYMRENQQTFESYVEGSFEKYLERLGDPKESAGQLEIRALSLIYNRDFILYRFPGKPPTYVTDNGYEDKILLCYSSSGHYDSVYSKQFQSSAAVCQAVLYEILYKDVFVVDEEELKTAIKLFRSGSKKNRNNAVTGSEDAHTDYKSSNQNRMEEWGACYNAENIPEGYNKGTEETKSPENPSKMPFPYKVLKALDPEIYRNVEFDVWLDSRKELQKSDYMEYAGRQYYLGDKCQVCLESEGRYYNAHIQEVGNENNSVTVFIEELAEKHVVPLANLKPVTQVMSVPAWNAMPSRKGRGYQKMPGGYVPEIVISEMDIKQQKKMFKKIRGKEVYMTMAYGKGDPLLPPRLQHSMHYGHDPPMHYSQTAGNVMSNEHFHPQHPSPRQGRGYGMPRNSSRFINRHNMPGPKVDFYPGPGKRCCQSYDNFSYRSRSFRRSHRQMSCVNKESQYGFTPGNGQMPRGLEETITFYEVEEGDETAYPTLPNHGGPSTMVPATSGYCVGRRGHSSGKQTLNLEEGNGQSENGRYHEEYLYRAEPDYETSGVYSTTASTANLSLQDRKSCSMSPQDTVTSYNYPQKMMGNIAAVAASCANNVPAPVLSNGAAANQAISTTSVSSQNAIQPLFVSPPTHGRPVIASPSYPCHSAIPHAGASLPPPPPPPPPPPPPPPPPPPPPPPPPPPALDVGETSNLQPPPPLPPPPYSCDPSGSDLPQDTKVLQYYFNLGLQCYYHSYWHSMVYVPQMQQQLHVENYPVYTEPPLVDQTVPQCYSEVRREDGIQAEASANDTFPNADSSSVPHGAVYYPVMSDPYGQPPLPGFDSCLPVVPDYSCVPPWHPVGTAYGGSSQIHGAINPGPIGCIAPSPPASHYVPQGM
Outline: (§1)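 Average log2 ratios of fragment over vehicle were obtained by unpaired t-test from global-median-normalised Spectronaut label-free quantities. Proteins with ≥2 unique peptides were included. HEK293T lysate (495 µg per sample) was treated in triplicate with fragment at 200 µM or vehicle for 3 h, then with Biotin-Ahx-Ub-VS at 0.5 µM final for 1 h, and labelled DUBs were NeutrAvidin-enriched and run by diaPASEF LC-MS/MS.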

ATXN3 = ATXN3 (UniProt P54252)
Outline: as §1

BAP1 = molecular target: T2, BAP1 (UniProt Q92560)
T2 sequence (whole entry): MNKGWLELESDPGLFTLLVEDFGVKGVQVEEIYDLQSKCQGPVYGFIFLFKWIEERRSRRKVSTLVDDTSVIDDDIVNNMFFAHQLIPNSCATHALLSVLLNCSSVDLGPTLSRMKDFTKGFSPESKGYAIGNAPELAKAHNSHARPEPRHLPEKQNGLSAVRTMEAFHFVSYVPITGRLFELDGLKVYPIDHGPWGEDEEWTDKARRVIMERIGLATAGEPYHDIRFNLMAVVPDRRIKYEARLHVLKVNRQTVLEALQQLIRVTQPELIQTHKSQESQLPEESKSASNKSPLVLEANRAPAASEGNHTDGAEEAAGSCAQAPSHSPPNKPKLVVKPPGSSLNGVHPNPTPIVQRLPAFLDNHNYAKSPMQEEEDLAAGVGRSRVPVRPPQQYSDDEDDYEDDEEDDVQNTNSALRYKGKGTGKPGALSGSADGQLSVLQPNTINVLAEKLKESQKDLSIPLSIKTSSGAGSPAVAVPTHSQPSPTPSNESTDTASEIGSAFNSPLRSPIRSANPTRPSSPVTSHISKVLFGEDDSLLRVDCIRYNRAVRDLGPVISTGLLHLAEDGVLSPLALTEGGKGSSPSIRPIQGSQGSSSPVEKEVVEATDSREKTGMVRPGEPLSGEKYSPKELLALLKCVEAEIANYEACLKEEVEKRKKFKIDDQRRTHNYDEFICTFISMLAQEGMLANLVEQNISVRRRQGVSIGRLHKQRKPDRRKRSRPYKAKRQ
Outline: as §1

EIF3F = EIF3F (UniProt O00303)
Outline: as §1

EIF3H = EIF3H (UniProt O15372)
Outline: as §1

FAM105A = molecular target: T3, FAM105A (UniProt Q9NUU6)
T3 sequence (whole entry): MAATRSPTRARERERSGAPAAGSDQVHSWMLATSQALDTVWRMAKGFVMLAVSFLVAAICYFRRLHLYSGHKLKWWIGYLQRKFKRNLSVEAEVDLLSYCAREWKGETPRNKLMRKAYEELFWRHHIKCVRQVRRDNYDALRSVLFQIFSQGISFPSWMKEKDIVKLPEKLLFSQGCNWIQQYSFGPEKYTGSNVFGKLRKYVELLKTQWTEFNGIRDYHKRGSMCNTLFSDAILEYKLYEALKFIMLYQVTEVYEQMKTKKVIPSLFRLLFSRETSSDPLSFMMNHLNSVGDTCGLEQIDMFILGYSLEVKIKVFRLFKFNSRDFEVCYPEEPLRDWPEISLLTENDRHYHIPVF
Outline: as §1

OTUB1 = OTUB1 (UniProt Q96FW1)
Outline: as §1

OTUD4 = molecular target: T4, OTUD4 (UniProt Q01804)
T4 sequence (whole entry): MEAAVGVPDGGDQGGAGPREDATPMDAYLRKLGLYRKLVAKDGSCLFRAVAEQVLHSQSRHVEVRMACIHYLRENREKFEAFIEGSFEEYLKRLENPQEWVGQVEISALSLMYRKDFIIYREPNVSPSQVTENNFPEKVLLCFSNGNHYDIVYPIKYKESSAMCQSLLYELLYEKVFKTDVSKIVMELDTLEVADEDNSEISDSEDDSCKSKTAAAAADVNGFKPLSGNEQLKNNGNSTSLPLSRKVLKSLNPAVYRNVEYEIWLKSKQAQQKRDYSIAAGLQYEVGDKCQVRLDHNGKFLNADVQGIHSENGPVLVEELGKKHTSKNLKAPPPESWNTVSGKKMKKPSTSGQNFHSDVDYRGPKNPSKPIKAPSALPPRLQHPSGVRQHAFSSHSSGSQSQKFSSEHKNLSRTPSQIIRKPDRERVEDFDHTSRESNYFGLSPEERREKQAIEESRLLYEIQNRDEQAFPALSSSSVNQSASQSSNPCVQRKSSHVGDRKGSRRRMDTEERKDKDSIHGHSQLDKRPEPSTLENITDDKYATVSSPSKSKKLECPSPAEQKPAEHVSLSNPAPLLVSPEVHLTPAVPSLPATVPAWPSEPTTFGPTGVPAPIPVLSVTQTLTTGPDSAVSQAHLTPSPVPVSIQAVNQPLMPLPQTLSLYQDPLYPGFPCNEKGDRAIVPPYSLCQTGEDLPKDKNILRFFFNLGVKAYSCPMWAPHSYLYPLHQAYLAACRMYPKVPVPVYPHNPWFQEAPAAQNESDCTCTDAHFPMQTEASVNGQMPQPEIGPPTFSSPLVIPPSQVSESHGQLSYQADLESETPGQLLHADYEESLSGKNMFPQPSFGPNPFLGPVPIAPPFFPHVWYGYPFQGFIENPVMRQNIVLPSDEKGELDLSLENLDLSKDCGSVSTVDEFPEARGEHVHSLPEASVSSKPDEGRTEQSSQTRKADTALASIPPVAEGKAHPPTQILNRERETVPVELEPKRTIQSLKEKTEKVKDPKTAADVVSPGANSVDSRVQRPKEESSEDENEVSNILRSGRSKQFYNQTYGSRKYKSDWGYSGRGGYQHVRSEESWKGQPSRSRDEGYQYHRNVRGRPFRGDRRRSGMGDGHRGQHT
Outline: as §1

OTUD5 = molecular target: T5, OTUD5 (UniProt Q96G74)
T5 sequence (whole entry): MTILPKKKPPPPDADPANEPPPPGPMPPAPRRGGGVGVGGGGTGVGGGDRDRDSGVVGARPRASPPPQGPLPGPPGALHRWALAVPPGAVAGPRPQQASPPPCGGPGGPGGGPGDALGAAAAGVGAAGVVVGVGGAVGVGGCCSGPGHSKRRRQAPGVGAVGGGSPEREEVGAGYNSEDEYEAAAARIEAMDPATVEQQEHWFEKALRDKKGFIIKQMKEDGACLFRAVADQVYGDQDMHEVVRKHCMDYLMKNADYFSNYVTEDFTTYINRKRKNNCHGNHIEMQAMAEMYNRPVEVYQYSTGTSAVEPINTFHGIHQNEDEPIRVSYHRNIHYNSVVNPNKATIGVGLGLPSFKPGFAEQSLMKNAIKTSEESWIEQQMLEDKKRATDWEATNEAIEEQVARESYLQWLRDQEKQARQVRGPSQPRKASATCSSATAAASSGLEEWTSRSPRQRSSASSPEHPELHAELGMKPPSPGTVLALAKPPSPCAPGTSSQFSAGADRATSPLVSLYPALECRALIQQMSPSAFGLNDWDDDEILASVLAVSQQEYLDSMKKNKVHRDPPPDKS
Outline: as §1

Measured: log2 ratio of Biotin-Ahx-Ub-VS probe labelling

Sequence of ATXN3 (P54252 whole entry): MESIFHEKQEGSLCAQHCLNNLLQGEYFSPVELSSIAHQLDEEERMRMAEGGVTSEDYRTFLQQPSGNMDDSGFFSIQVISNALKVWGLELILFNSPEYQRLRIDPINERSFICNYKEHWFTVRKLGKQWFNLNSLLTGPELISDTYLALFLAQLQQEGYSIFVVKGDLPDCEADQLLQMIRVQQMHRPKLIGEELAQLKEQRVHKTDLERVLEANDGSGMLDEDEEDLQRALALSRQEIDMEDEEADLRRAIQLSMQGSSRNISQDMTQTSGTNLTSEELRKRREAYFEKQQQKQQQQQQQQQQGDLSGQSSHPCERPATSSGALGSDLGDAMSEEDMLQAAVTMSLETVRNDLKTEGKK
Sequence of EIF3F (O00303 whole entry): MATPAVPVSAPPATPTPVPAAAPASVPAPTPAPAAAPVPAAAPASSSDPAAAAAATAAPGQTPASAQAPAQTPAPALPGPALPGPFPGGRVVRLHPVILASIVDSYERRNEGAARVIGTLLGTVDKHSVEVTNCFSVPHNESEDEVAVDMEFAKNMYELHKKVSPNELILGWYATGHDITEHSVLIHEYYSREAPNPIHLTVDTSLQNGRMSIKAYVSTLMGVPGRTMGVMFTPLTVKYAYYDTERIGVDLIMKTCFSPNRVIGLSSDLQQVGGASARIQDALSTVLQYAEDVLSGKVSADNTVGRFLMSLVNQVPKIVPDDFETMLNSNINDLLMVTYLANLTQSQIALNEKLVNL
Sequence of OTUB1 (Q96FW1 whole entry): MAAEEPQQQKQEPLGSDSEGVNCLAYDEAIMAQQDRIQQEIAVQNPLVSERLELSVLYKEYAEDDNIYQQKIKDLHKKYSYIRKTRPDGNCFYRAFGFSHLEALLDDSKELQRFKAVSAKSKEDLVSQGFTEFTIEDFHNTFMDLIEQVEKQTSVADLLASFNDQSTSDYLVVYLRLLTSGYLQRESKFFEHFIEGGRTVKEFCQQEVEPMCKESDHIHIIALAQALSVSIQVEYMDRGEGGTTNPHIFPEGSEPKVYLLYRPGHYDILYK
Sequence of EIF3H (O15372 whole entry): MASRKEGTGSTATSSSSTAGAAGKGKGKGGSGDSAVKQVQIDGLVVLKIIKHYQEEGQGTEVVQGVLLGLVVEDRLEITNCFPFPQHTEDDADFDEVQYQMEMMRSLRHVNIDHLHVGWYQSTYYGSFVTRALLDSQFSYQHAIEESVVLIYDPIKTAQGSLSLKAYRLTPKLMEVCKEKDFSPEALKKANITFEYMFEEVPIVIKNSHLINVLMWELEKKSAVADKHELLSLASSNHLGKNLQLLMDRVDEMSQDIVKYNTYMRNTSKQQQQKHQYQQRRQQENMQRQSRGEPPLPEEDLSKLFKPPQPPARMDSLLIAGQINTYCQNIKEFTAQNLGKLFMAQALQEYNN

O=C(CCl)N1c2ccccc2NC(=O)C12CCCC2
inactive: ALG13 -0.0909 | ATXN3 -0.311 | BAP1 -0.609 | EIF3F -0.0311 | EIF3H 0.277 | FAM105A 0.141 | OTUB1 -0.478 | OTUD4 -0.196 | OTUD5 -0.711
